Compounds without any hit were thinned out: in the full panel of roughly 79,000, 15% have a hit. Calls of active or inactive are those of the source. Rule as the data show it: active = growth inhibition above about 70%; inactive = the rest.
Tests used:
[1] = NCI Yeast Anticancer Drug Screen. Data for the rad52 strain (AID 147);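 also: 0% = growth of vehicle-treated control cultures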; details: S. cerevisiae rad52 mutant growth inhibition, hits give high values
How it was run: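 Growth of repair-deficient yeast cells was compared between compound-treated and vehicle-treated cultures to give percent inhibition.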

[2] = NCI Yeast Anticancer Drug Screen. Data for the wt1 strain (AID 149);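 also: 0% = growth of vehicle-treated wt1 cultures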; details: S. cerevisiae wt1 strain (SPY 50644) growth inhibition, hits give high values
How it was run: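 The wt1 strain was treated with compounds, and growth was compared with vehicle-treated cultures to give inhibition.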

[3] = NCI Yeast Anticancer Drug Screen. Data for the rad50EPP+ strain (AID 151);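 also: 0% = growth of vehicle-treated control cultures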; details: S. cerevisiae rad50 mutant strain, hits give high values
How it was run: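 Measured: growth inhibition of rad50EPP+ yeast. Reference: vehicle-treated controls. Screen uses strains with defined genetic alterations in DNA damage repair or cell cycle control.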

[4] = NCI Yeast Anticancer Drug Screen. Data for the mgt1 strain (AID 153); details: S. cerevisiae mgt1 mutant growth inhibition, hits give high values
How it was run: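 Compounds were applied to mgt1 mutant yeast, and growth was then compared against vehicle-treated control cultures to give percent inhibition.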

[5] = NCI Yeast Anticancer Drug Screen. Data for the rad50 strain (AID 155);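 also: 0% = growth of vehicle-only cultures of the same strain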; details: S. cerevisiae rad50 strain growth inhibition, hits give high values
How it was run: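 Cells are treated with compound, grown, and their growth is then scored against vehicle-only cultures of the same repair-deficient yeast strain.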

[6] = NCI Yeast Anticancer Drug Screen. Data for the mec2-1 strain (AID 157); details: S. cerevisiae mec2-1 strain, hits give high values
How it was run: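 Compounds were applied to mec2-1 yeast cells. Their growth was then compared with that of vehicle-treated cultures to give growth inhibition.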

[7] = NCI Yeast Anticancer Drug Screen. Data for the rad14 strain (AID 159);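 also: 0% = growth of vehicle-treated control cultures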; details: S. cerevisiae rad14 strain growth inhibition, hits give high values
How it was run: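 Readout: yeast growth inhibition, referenced to vehicle-only cultures. Strain bears a defined alteration in DNA damage repair.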

[8] = NCI Yeast Anticancer Drug Screen. Data for the sgs1 mgt1 strain (AID 161);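 also: 0% = growth of cultures given vehicle only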; details: S. cerevisiae sgs1 mgt1 strain, hits give high values
How it was run: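 Growth of a repair-deficient yeast mutant was monitored after compound treatment and expressed as inhibition relative to vehicle-treated cultures.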

[9] = NCI Yeast Anticancer Drug Screen. Data for the CLN2oe strain (AID 163);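 also: 0% = growth of vehicle-only control cultures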; details: S. cerevisiae CLN2oe strain, hits give high values
How it was run: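 Cells of an engineered yeast line with disturbed cell-cycle regulation are treated with compound. Inhibition of growth is then calculated relative to the vehicle-treated reference.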

[10] = NCI Yeast Anticancer Drug Screen. Data for the cln2 rad14 strain (AID 165);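 also: 0% = growth equal to vehicle treated cultures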; details: S. cerevisiae cln2 rad14 strain, hits give high values
How it was run: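 Strain: cln2 rad14 yeast, altered in cell cycle control and DNA damage repair. Read-out: growth inhibition vs vehicle.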

[11] = NCI Yeast Anticancer Drug Screen. Data for the bub3 strain (AID 167); details: S. cerevisiae bub3 mutant strain, hits give high values
How it was run: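 Part of a panel of yeast mutants defective in DNA damage repair or cell cycle regulation. Each strain is grown with compound, and inhibition is calculated relative to solvent-treated cultures.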

[12] = NCI Yeast Anticancer Drug Screen. Data for the wt2 strain (AID 169);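 also: 0% = growth of vehicle-treated yeast cultures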; details: S. cerevisiae wt2 strain growth inhibition, hits give high values
How it was run: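 Growth of compound-treated yeast is measured and expressed as inhibition relative to vehicle-only controls.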

[13] = NCI Yeast Anticancer Drug Screen. Data for the mlh1 strain (AID 171);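 also: 0% = growth of vehicle-treated control cultures of the same strain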; details: S. cerevisiae mlh1 strain growth inhibition, hits give high values
How it was run: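 Test agents were incubated with yeast bearing a defined DNA damage repair or cell cycle control alteration; values are growth inhibition normalised to vehicle-treated cultures.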

[14] = NCI Yeast Anticancer Drug Screen. Data for the mlh1 rad18 strain (AID 175); details: S. cerevisiae mlh1 rad18 strain growth inhibition, hits give high values
How it was run: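 A repair-deficient yeast strain is exposed to test compound, and growth is scored relative to vehicle-treated controls.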

[15] = NCI Yeast Anticancer Drug Screen. Data for the rad18 strain (AID 177); details: S. cerevisiae rad18 mutant growth inhibition, hits give high values
How it was run: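 DNA-repair-defective yeast; compound treatment; growth inhibition scored against vehicle.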

[16] = at 5.0 µM (retest, dose inferred, filed as 0.5)
[17] = at 50.0 µM (retest, dose inferred, filed as 5.0)

Measured: growth inhibition

CCCCN(CCCC)CCSc1ccc(Cl)cc1
inactive: [1]; at 1.2 µM -6% | [1]; at 3.7 µM -13% | [1]; at 11.0 µM -10% | [1]; at 33.0 µM 16% | [2]; at 1.2 µM -1% | [2]; at 3.7 µM 7% | [2]; at 11.0 µM 12% | [2]; at 33.0 µM 31% | [3]; at 1.2 µM -10% | [3]; at 3.7 µM -20% | [3]; at 11.0 µM 13% | [3]; at 33.0 µM 35% | [3]; at 100.0 µM 55% | [4]; at 1.2 µM -4% | [4]; at 3.7 µM -8% | [4]; at 11.0 µM -5% | [4]; at 33.0 µM -5% | [5]; at 1.2 µM -18% | [5]; at 3.7 µM -20% | [5]; [16] 2% | [5]; at 11.0 µM -15% | [5]; at 33.0 µM 28% | [5]; [17] 18% | [6]; at 1.2 µM -5% | [6]; at 3.7 µM -5% | [6]; [16] 3% | [6]; at 11.0 µM -7% | [6]; at 33.0 µM -8% | [6]; [17] 66% | [7]; at 1.2 µM 3% | [7]; at 3.7 µM -5% | [7]; at 11.0 µM 0% | [7]; at 33.0 µM 12% | [8]; [16] 2% | [9]; at 1.2 µM -12% | [9]; at 3.7 µM -12% | [9]; at 11.0 µM -13% | [9]; at 33.0 µM -11% | [9]; at 100.0 µM 59% | [10]; [16] 0% | [10]; [17] 4% | [11]; at 1.2 µM -9% | [11]; at 3.7 µM -5% | [11]; [16] 5% | [11]; at 11.0 µM -7% | [11]; at 33.0 µM 3% | [11]; [17] 43% | [12]; at 1.2 µM -5% | [12]; at 3.7 µM 3% | [12]; at 11.0 µM 13% | [12]; at 33.0 µM 45% | [13]; at 1.2 µM -14% | [13]; at 3.7 µM -11% | [13]; at 11.0 µM -9% | [13]; at 33.0 µM 17% | [14]; [16] 3% | [15]; at 1.2 µM -8% | [15]; at 3.7 µM -11% | [15]; at 11.0 µM -7% | [15]; at 33.0 µM 2%
active: [1]; at 100.0 µM 95% | [2]; at 100.0 µM 93% | [4]; at 100.0 µM 73% | [5]; at 50.0 µM 87.3% | [5]; at 100.0 µM 96% | [6]; at 50.0 µM 94.7% | [6]; at 100.0 µM 92% | [7]; at 100.0 µM 92% | [8]; [17] 70% | [8]; at 50.0 µM 82.4% | [10]; at 50.0 µM 79.4% | [11]; at 50.0 µM 94.5% | [11]; at 100.0 µM 92% | [12]; at 100.0 µM 97% | [13]; at 100.0 µM 91% | [14]; [17] 80% | [14]; at 50.0 µM 88.2% | [15]; at 100.0 µM 89%

O=Cc1cccc2ccc3ccccc3c12
inactive: [1]; at 1.2 µM -6% | [1]; at 3.7 µM 0% | [1]; at 11.0 µM 7% | [1]; at 33.0 µM 62% | [2]; at 1.2 µM -6% | [2]; at 3.7 µM -5% | [2]; at 11.0 µM -8% | [2]; at 33.0 µM 7% | [2]; at 100.0 µM 52% | [3]; at 1.2 µM 5% | [3]; at 3.7 µM 15% | [3]; at 11.0 µM 36% | [4]; at 1.2 µM -2% | [4]; at 3.7 µM -4% | [4]; at 11.0 µM -3% | [4]; at 33.0 µM 32% | [5]; at 1.2 µM -7% | [5]; at 3.7 µM -12% | [5]; [16] -102% | [5]; at 11.0 µM 12% | [6]; at 1.2 µM -1% | [6]; at 3.7 µM -1% | [6]; [16] -45% | [6]; at 11.0 µM 1% | [6]; at 33.0 µM 1% | [6]; [17] 41% | [7]; at 1.2 µM -1% | [7]; at 3.7 µM 1% | [7]; at 11.0 µM 9% | [8]; [16] -56% | [9]; at 1.2 µM -1% | [9]; at 3.7 µM 0% | [9]; at 11.0 µM 9% | [9]; at 33.0 µM 15% | [10]; [16] -52% | [10]; [17] 2% | [11]; at 1.2 µM -7% | [11]; at 3.7 µM -4% | [11]; [16] -54% | [11]; at 11.0 µM -3% | [11]; at 33.0 µM 4% | [12]; at 1.2 µM -2% | [12]; at 3.7 µM -2% | [12]; at 11.0 µM -3% | [12]; at 33.0 µM 26% | [13]; at 1.2 µM 5% | [13]; at 3.7 µM -5% | [13]; at 11.0 µM -2% | [13]; at 33.0 µM 63% | [14]; [16] -91% | [15]; at 1.2 µM -6% | [15]; at 3.7 µM -2% | [15]; at 11.0 µM 6% | [15]; at 33.0 µM 43%
active: [1]; at 100.0 µM 98% | [3]; at 33.0 µM 77% | [3]; at 100.0 µM 95% | [4]; at 100.0 µM 98% | [5]; at 33.0 µM 94% | [5]; [17] 89% | [5]; at 50.0 µM 99.3% | [5]; at 100.0 µM 97% | [6]; at 50.0 µM 99.5% | [6]; at 100.0 µM 96% | [7]; at 33.0 µM 71% | [7]; at 100.0 µM 99% | [8]; [17] 73% | [8]; at 50.0 µM 98.2% | [9]; at 100.0 µM 88% | [10]; at 50.0 µM 98.7% | [11]; [17] 81% | [11]; at 50.0 µM 98.7% | [11]; at 100.0 µM 97% | [12]; at 100.0 µM 80% | [13]; at 100.0 µM 98% | [14]; [17] 82% | [14]; at 50.0 µM 98.8% | [15]; at 100.0 µM 98%

N/C(=N\OC(=O)NC(Cl)=C(Cl)Cl)c1cc(C(F)(F)F)cc(C(F)(F)F)c1
inactive: [1]; at 1.2 µM -14% | [1]; at 3.7 µM -11% | [1]; at 11.0 µM -2% | [1]; at 33.0 µM 64% | [2]; at 1.2 µM 16% | [2]; at 3.7 µM -13% | [2]; at 11.0 µM -19% | [2]; at 33.0 µM 40% | [3]; at 1.2 µM -30% | [3]; at 3.7 µM -48% | [3]; at 11.0 µM -43% | [3]; at 33.0 µM -35% | [3]; at 100.0 µM 17% | [4]; at 1.2 µM -23% | [4]; at 3.7 µM 7% | [4]; at 11.0 µM 6% | [5]; at 1.2 µM -10% | [5]; at 3.7 µM -20% | [5]; [16] 34% | [5]; at 11.0 µM 6% | [5]; at 33.0 µM 59% | [5]; [17] 54% | [6]; at 1.2 µM -33% | [6]; at 3.7 µM -61%
active: [1]; at 100.0 µM 98% | [2]; at 100.0 µM 97% | [4]; at 33.0 µM 74% | [4]; at 100.0 µM 97% | [5]; at 50.0 µM 89% | [5]; at 100.0 µM 97%

From PubChem BioAssay (NCI)
